Laboratory results published in PubChem BioAssay (NCI).
This is part of a sample that, as a whole, favours compounds with a hit. Of some 83,000 tested, about 20% had one in any assay.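 Cell lines were cultured in 96-well plates, exposed to a single compound concentration, and assessed for percent growth 48 hours later.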 Activity calls are given as the source filed them. The calls were made as follows: active = growth percent below 10; inactive = the rest.

system: COLO 205 colon; assay: NCI-60 one-dose screen, 48 h (100 = growth as untreated, 0 = no growth, -100 = all killed); details: 10 µM unless noted

Structure (SMILES) | growth
COc1cc(C=O)ccc1OC1OC(COC(C)=O)C(OC(C)=O)C(OC(C)=O)C1OC(C)=O (stereo unspecified) | 98.7% (inactive)
CC1=CCC(OC(=O)C(C)(O)CCC(O)(C(=O)OC2(C)C=CC(O)(C(C)C)CC2)C(C)C)(C(C)C)CC1 (stereo unspecified) | 116% (inactive)
CC(=O)Nc1cccc(-c2ccc3c(c2)NC(=O)/C3=C\c2ccc[nH]2)c1 | 38.8% (inactive)
CC(C)(C)c1ccc(NS(=O)(=O)c2ccc3nc(NC(=O)c4cnccn4)[nH]c3c2)cc1 | 21.7% (inactive)
CC(C)(C)c1cc(/C=N/NC(=O)c2ccccc2NC(=O)c2cccs2)c(O)c(C(C)(C)C)c1 | 4.49% (active)
C#CCNC(=O)[C@H](Cc1ccccc1)NC(=O)[C@]12CC[C@@H](C(=C)C)[C@@H]1[C@H]1CC[C@@H]3[C@@]4(C)CCC(=O)C(C)(C)[C@@H]4CC[C@@]3(C)[C@]1(C)CC2 | 78.7% (inactive)
CCCCCCNC(=O)Oc1ccc(/C(=C(\C)c2ccccc2)c2ccc(OCCCN(C)C)cc2)cc1 | 58.1% (inactive)
CC(=O)Nc1ccc(-c2ccc3c(c2)NC(=O)/C3=C\c2ccc[nH]2)cc1 | 139% (inactive)
CCCCOc1ccc(/C=N/Nc2cc(C)nc3ccc(Br)cc23)cc1 | -58.5% (active)
COc1cc(/C(C)=C(\c2ccc(Cl)cc2)c2ccc(OCCN(C)C)cc2)ccc1F | -33.8% (active)
O=C(/C=C/c1ccc(Cl)cc1)c1ccc(NC(=O)N2CCN(c3cc4c(cc3F)c(=O)c(C(=O)O)cn4C3CC3)CC2)cc1 | 115% (inactive)
O=C(c1nc2ccccc2[nH]1)C1C(c2ccc(Cl)cc2)C2CC3CCCC[C@H]3N2[C@@]12C(=O)Nc1cc(Cl)ccc12 (stereo partly specified) | 29.8% (inactive)
O=C(NCCNc1nccc(-c2c(-c3cccc(F)c3)nc3sccn23)n1)c1ccc(Cl)cc1 | 29.8% (inactive)
O=C(CCN1CCCC1)Nc1ccc2c(NCCCc3ccccc3)c3ccccc3nc2c1 | -50.4% (active)
N#CC1=C(/N=C/c2ccccc2)Oc2c(ccc3ccccc23)C1c1ccc([N+](=O)[O-])cc1 (stereo unspecified) | 109% (inactive)
Brc1ccc(Nc2csc(-c3ccccn3)n2)cc1 | 111% (inactive)
COc1cc(/C(C)=C(\c2ccc(Cl)cc2)c2ccc(OCCN3CCCC3)cc2)ccc1F | 16.3% (inactive)
CC(=O)N1c2ccccc2NC2=C(C(=O)NC2(C)C)C1c1ccco1 (stereo unspecified) | 77.7% (inactive)
CCOC(=O)CSc1nc2ccccc2c(=O)n1Cc1ccc(S(N)(=O)=O)cc1 | 106% (inactive)

Structure (SMILES) | growth
CCCCOc1ccc(/C(C)=N/Nc2cc(C)nc3ccc(Br)cc23)cc1 | 26.5% (inactive)
COc1cc2c(c(O)c1Cl)C(=O)c1c(O)cc(C[C@H](C)O)cc1[C@H]2[C@H]1c2cc(C[C@H](C)O)cc(O)c2C(=O)c2c1cc(OC)c(Cl)c2O | -72.5% (active)
O=C(c1ccccc1)N1N=C(c2ccc(-n3ccc(C(F)(F)F)n3)c(F)c2)CC1c1ccc[nH]1 (stereo unspecified) | 116% (inactive)
O=C(Nc1ccc(-c2ccc3c(c2)NC(=O)/C3=C\c2ccc[nH]2)cc1)NC1CC1 | 115% (inactive)
O=c1ccc(-c2nc(N3CCOCC3)c3ccccc3n2)c[nH]1 | 106% (inactive)
COc1cc(/C=C\C(=O)O)ccc1OCc1ccccc1 | 108% (inactive)
COc1ccc(C(C)=O)c(OC)c1 | 113% (inactive)
NC1=NN=C(N)C1=Cc1cc2ccccc2n2nnnc12 | 99.7% (inactive)
C=C1C(=O)O[C@H]2[C@H]1CC/C(CNC(=O)/C=C/c1cccc(OC)c1)=C\CC[C@@]1(C)O[C@@H]21 | -56.5% (active)
CNC(=O)c1cc(Cn2nc(C)c(NC(=O)Nc3ccc(Cl)c(C(F)(F)F)c3)c2C)ccn1 | 99.9% (inactive)
Cc1ccc(/C=N/NC(=O)CSc2nc3ccccc3c(=O)n2Cc2ccc(S(N)(=O)=O)cc2)cc1 | 105% (inactive)
O=C(Cc1ccc(/C=C/C(=O)c2ncc[nH]2)cc1)Nc1ccc(Cl)cc1 | 32.9% (inactive)
CCCOC(=O)N[C@H]1CCc2c(Cl)c(OC)c(OC)c(OC)c2-c2ccc(SC)c(=O)cc21 | 0.25% (active)
O=S(=O)(NCCCNc1nccc(-c2c(-c3cccc(O)c3)nc3occn23)n1)c1ccc(Cl)cc1 | 27.7% (inactive)
COc1cc2c(=O)n(CCN(C)C)c3c4cc5c(cc4ccc3c2cc1OC)OCO5 | -56.3% (active)
C=CC(=O)N[C@@H](/C=C/C(=O)OCC)Cc1ccc(-c2cc(Cl)cc(Cl)c2)cc1 | 6.63% (active)
NC(=NCCCOc1ccc(F)cc1)Nc1ccc(I)cc1 | -66.8% (active)
Cc1cc2nc3c4cccc(O)c4n(CCN(C)C)c3nc2cc1C | 59.7% (inactive)
Oc1ccc(C(c2ccc(O)cc2)c2ccc(Br)cn2)cc1 | 1.1% (active)

system: DU-145 prostate; assay: as above; details: 10 µM unless noted

Structure (SMILES) | growth
COc1cc(C=O)ccc1OC1OC(COC(C)=O)C(OC(C)=O)C(OC(C)=O)C1OC(C)=O (stereo unspecified) | 107% (inactive)
CC1=CCC(OC(=O)C(C)(O)CCC(O)(C(=O)OC2(C)C=CC(O)(C(C)C)CC2)C(C)C)(C(C)C)CC1 (stereo unspecified) | 113% (inactive)
CC(=O)Nc1cccc(-c2ccc3c(c2)NC(=O)/C3=C\c2ccc[nH]2)c1 | 57.4% (inactive)
CC(C)(C)c1ccc(NS(=O)(=O)c2ccc3nc(NC(=O)c4cnccn4)[nH]c3c2)cc1 | 34.3% (inactive)
CC(C)(C)c1cc(/C=N/NC(=O)c2ccccc2NC(=O)c2cccs2)c(O)c(C(C)(C)C)c1 | 32.5% (inactive)
C#CCNC(=O)[C@H](Cc1ccccc1)NC(=O)[C@]12CC[C@@H](C(=C)C)[C@@H]1[C@H]1CC[C@@H]3[C@@]4(C)CCC(=O)C(C)(C)[C@@H]4CC[C@@]3(C)[C@]1(C)CC2 | 91.6% (inactive)
CCCCCCNC(=O)Oc1ccc(/C(=C(\C)c2ccccc2)c2ccc(OCCCN(C)C)cc2)cc1 | 99.6% (inactive)
CC(=O)Nc1ccc(-c2ccc3c(c2)NC(=O)/C3=C\c2ccc[nH]2)cc1 | 72% (inactive)
CCCCOc1ccc(/C=N/Nc2cc(C)nc3ccc(Br)cc23)cc1 | 16.4% (inactive)
COc1cc(/C(C)=C(\c2ccc(Cl)cc2)c2ccc(OCCN(C)C)cc2)ccc1F | 67.9% (inactive)
O=C(/C=C/c1ccc(Cl)cc1)c1ccc(NC(=O)N2CCN(c3cc4c(cc3F)c(=O)c(C(=O)O)cn4C3CC3)CC2)cc1 | 98.5% (inactive)
O=C(c1nc2ccccc2[nH]1)C1C(c2ccc(Cl)cc2)C2CC3CCCC[C@H]3N2[C@@]12C(=O)Nc1cc(Cl)ccc12 (stereo partly specified) | 62.1% (inactive)
O=C(NCCNc1nccc(-c2c(-c3cccc(F)c3)nc3sccn23)n1)c1ccc(Cl)cc1 | 71% (inactive)
O=C(CCN1CCCC1)Nc1ccc2c(NCCCc3ccccc3)c3ccccc3nc2c1 | -52.6% (active)
N#CC1=C(/N=C/c2ccccc2)Oc2c(ccc3ccccc23)C1c1ccc([N+](=O)[O-])cc1 (stereo unspecified) | 96% (inactive)
Brc1ccc(Nc2csc(-c3ccccn3)n2)cc1 | 94.6% (inactive)
COc1cc(/C(C)=C(\c2ccc(Cl)cc2)c2ccc(OCCN3CCCC3)cc2)ccc1F | 69.4% (inactive)
CC(=O)N1c2ccccc2NC2=C(C(=O)NC2(C)C)C1c1ccco1 (stereo unspecified) | 100% (inactive)
CCOC(=O)CSc1nc2ccccc2c(=O)n1Cc1ccc(S(N)(=O)=O)cc1 | 113% (inactive)

Structure (SMILES) | growth
CCCCOc1ccc(/C(C)=N/Nc2cc(C)nc3ccc(Br)cc23)cc1 | 96.3% (inactive)
COc1cc2c(c(O)c1Cl)C(=O)c1c(O)cc(C[C@H](C)O)cc1[C@H]2[C@H]1c2cc(C[C@H](C)O)cc(O)c2C(=O)c2c1cc(OC)c(Cl)c2O | 23.8% (inactive)
O=C(c1ccccc1)N1N=C(c2ccc(-n3ccc(C(F)(F)F)n3)c(F)c2)CC1c1ccc[nH]1 (stereo unspecified) | 111% (inactive)
O=C(Nc1ccc(-c2ccc3c(c2)NC(=O)/C3=C\c2ccc[nH]2)cc1)NC1CC1 | 103% (inactive)
O=c1ccc(-c2nc(N3CCOCC3)c3ccccc3n2)c[nH]1 | 93.6% (inactive)
COc1cc(/C=C\C(=O)O)ccc1OCc1ccccc1 | 103% (inactive)
COc1ccc(C(C)=O)c(OC)c1 | 113% (inactive)
NC1=NN=C(N)C1=Cc1cc2ccccc2n2nnnc12 | 100% (inactive)
C=C1C(=O)O[C@H]2[C@H]1CC/C(CNC(=O)/C=C/c1cccc(OC)c1)=C\CC[C@@]1(C)O[C@@H]21 | 13.2% (inactive)
CNC(=O)c1cc(Cn2nc(C)c(NC(=O)Nc3ccc(Cl)c(C(F)(F)F)c3)c2C)ccn1 | 101% (inactive)
Cc1ccc(/C=N/NC(=O)CSc2nc3ccccc3c(=O)n2Cc2ccc(S(N)(=O)=O)cc2)cc1 | 105% (inactive)
O=C(Cc1ccc(/C=C/C(=O)c2ncc[nH]2)cc1)Nc1ccc(Cl)cc1 | 18.4% (inactive)
CCCOC(=O)N[C@H]1CCc2c(Cl)c(OC)c(OC)c(OC)c2-c2ccc(SC)c(=O)cc21 | 3.02% (active)
O=S(=O)(NCCCNc1nccc(-c2c(-c3cccc(O)c3)nc3occn23)n1)c1ccc(Cl)cc1 | 95.4% (inactive)
COc1cc2c(=O)n(CCN(C)C)c3c4cc5c(cc4ccc3c2cc1OC)OCO5 | 3.59% (active)
C=CC(=O)N[C@@H](/C=C/C(=O)OCC)Cc1ccc(-c2cc(Cl)cc(Cl)c2)cc1 | 16.9% (inactive)
NC(=NCCCOc1ccc(F)cc1)Nc1ccc(I)cc1 | 63.1% (inactive)
Cc1cc2nc3c4cccc(O)c4n(CCN(C)C)c3nc2cc1C | 29.8% (inactive)
Oc1ccc(C(c2ccc(O)cc2)c2ccc(Br)cn2)cc1 | 47.4% (inactive)
